Several values for one entry are separate records, joined by “and”; a condition that tells them apart may be missing. Equal values may be shown once. This is part of a sample that, as a whole, favours compounds with a hit. Of some 79,000 tested, about 15% had one in any assay. Activity calls are given as the source filed them. Rule as the data show it: active = growth inhibition above about 70%; inactive = the rest.
Assay: NCI Yeast Anticancer Drug Screen. Data for the wt2 strain (AID 169);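 also: 0% = growth of vehicle-treated yeast cultures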
Conditions: S. cerevisiae wt2 strain growth inhibition, active compounds read high
Protocol: Growth inhibition of yeast strains with defined genetic alterations is measured as a screen for potential anti-cancer activity. Selected strains with alterations in DNA damage repair or cell cycle control were exposed to compounds and growth inhibition was measured relative to vehicle treated controls. The strain used in this assay is wt2

Measured: growth inhibition

CN(C)CCOC1(Cc2ccc(Cl)cc2Cl)CCC(C(C)(C)C)CC1 (stereo not given)
active: at 11.0 µM 99% | at 33.0 µM 100% and 99% | at 100.0 µM 100%
inactive: at 1.2 µM -1% and -3% | at 3.7 µM 3% and 8%

CCN(CC)Cc1cc(Nc2c3ccccc3nc3c2[nH]c2ccccc23)cc(CN(CC)CC)c1O
inactive: at 1.2 µM -1% | at 3.7 µM -2% | at 11.0 µM -4% | at 33.0 µM -2% | at 100.0 µM 1%

C[Si](C)(C)/C=C/CCNC(C#N)c1ccccc1 (stereo not given)
inactive: at 1.2 µM -9% | at 3.7 µM -19% | at 11.0 µM 39% | at 33.0 µM 36%
active: at 100.0 µM 95%

CC(=O)Nc1ccc2c(c1)-c1ccccc1C2=O
inactive: at 1.2 µM -4% | at 3.7 µM 4% | at 11.0 µM -6% | at 33.0 µM 1% | at 100.0 µM 62%

N#CNC(N)=Nc1cc2ccccc2c2ccccc12
active: at 33.0 µM 89% | at 100.0 µM 89%
inactive: at 1.2 µM 17% | at 3.7 µM 12% | at 11.0 µM 62%

CC(C)CN(CC(C)C)C(=O)c1ccc(Cl)c(Cl)c1
active: at 33.0 µM 74% | at 100.0 µM 99%
inactive: at 1.2 µM -3% | at 3.7 µM -5% | at 11.0 µM -5%

CC(=O)Nc1ccc2c(c1)Cc1cc(N=C3C=CC(=O)O3)ccc1-2
active: at 11.0 µM 93% | at 33.0 µM 99% | at 100.0 µM 95%
inactive: at 1.2 µM 0% | at 3.7 µM 18%

CC(C)CCCC(C)C1CCC2C3CCC4=CC(=O)/C(=C\O)CC4(C)C3CCC12C (stereo not given)
inactive: at 1.2 µM 2% | at 3.7 µM 0% | at 11.0 µM 2% | at 33.0 µM 1% | at 100.0 µM 10%

From PubChem BioAssay (NCI)
